The values below come from paper PMC12864922, “TDP-43 directly inhibits mRNA accumulation in neurites through modulation of mRNA stability”.

Over roughly 9,900 sequences, “r (bound/input frequency ratio)” has its median near 0.7; the highest 2% begin near 6.5. The sample holds the highest values, similar sequences and a random draw of the others, so the mix is not that of the screen.

B1: ENSMUSG00000028439.233|Fam219a (ssRNA)
RNA: GGGAGUUCUACAGUCCGACGAUCGCUUCGAUAUCCGCAUGCUACACCGACAGAGUCUUUUCAUACCAGAAGGAAUUUCUUCACAGGAGUUUCUGCAAAAGACUAUGACAUCUGUGUGUCUGUGGUCUCACGAGGUACCUGGAGGUGUAUGUGCACGGACAUGGGAAGUACGUGAAGAUUUAUUUCGGGAAAAGUGGUGUGUGUGUAGCUGUACUGGGUGUCAUGUAUGCUGUUGCUUCUGCUGCUGGUCUGGUCUGAGGGAGGAAAGCUGAGGCUGUAGCUCAGUGAGAUGGUGGCUCUCCCACUCUUGCGGUCGCACUAGUGUGGAAUUCUCGGGUGUCAAGG
B2: ENSMUSG00000058297.18|Spock2 (ssRNA)
RNA: GGGAGUUCUACAGUCCGACGAUCGCUUCGAUAUCCGCAUGCUAAGCCCUCGACGGCCUCGGCAGGCCAGGGUGCCGACGGCCAGAAAGACAGGCCAGAAGAGACCUGGACAACAGCAGGCAACUUAGCAAAUGGAUCCGGAAGUCAGUGCGGAGGACCCUGGCUCCAGUGGGGGAGGACUGGGGAGUGUGGCUUGUGUGUAUGUGUGAUAUGAGAUGUGUGUGUAUGAUGUGAGAUGUGAGUGUGUGAUGUGAGAUGUGUGUAUGUGAGAUGUGUGUGUGUGUGUGUGUGUGUGUGAUGUGAGCUCUUGCGGUCGCACUAGUGUGGAAUUCUCGGGUGUCAAGG
B3: ENSMUSG00000058297.20|Spock2 (ssRNA)
RNA: GGGAGUUCUACAGUCCGACGAUCGCUUCGAUAUCCGCAUGCUACCUCGGCAGGCCAGGGUGCCGACGGCCAGAAAGACAGGCCAGAAGAGACCUGGACAACAGCAGGCAACUUAGCAAAUGGAUCCGGAAGUCAGUGCGGAGGACCCUGGCUCCAGUGGGGGAGGACUGGGGAGUGUGGCUUGUGUGUAUGUGUGAUAUGAGAUGUGUGUGUAUGAUGUGAGAUGUGAGUGUGUGAUGUGAGAUGUGUGUAUGUGAGAUGUGUGUGUGUGUGUGUGUGUGUGUGAUGUGAGUCACCCAAAGGUCUCUUGCGGUCGCACUAGUGUGGAAUUCUCGGGUGUCAAGG
B4: ENSMUSG00000058297.19|Spock2|137:141;145:158;167:178;192:198;207:216;222:247 (ssRNA)
RNA: GGGAGUUCUACAGUCCGACGAUCGCUUCGAUAUCCGCAUGCUACGACGGCCUCGGCAGGCCAGGGUGCCGACGGCCAGAAAGACAGGCCAGAAGAGACCUGGACAACAGCAGGCAACUUAGCAAAUGGAUCCGGAAGUCAGUGCGGAGGACCCUGGCUCCAGUGGGGGAGGACUGGGGACACACGCUACACACAUACACACAUAUGAGAACACACACAUACAUGUGAGAUGUGACACACACAUGUGAGAACACACAUACUGAGAACACACACACACACACACACACACACAUGUGAGUCACCCCUCUUGCGGUCGCACUAGUGUGGAAUUCUCGGGUGUCAAGG
B5: ENSMUSG00000058297.5|Spock2|221:225;229:242;251:259 (ssRNA)
RNA: GGGAGUUCUACAGUCCGACGAUCGCUUCGAUAUCCGCAUGCUAAGAAGAGGCAGGGGAGGAGGCCGAGGAGGAGGAGGGUGAGGCGGGUGAGGCAGAUGAUGGAGGCUACAUCUGGUAGAUAGCCCUCGACGGCCUCGGCAGGCCAGGGUGCCGACGGCCAGAAAGACAGGCCAGAAGAGACCUGGACAACAGCAGGCAACUUAGCAAAUGGAUCCGGAAGUCAGUGCGGAGGACCCUGGCUCCAGUGGGGGAGGACUGGGGACACACGCUACACACAUACACACAUAUGAGAACACACACAACUCUUGCGGUCGCACUAGUGUGGAAUUCUCGGGUGUCAAGG
B6: ENSMUSG00000058297.21|Spock2 (ssRNA)
RNA: GGGAGUUCUACAGUCCGACGAUCGCUUCGAUAUCCGCAUGCUACAGGCCAGGGUGCCGACGGCCAGAAAGACAGGCCAGAAGAGACCUGGACAACAGCAGGCAACUUAGCAAAUGGAUCCGGAAGUCAGUGCGGAGGACCCUGGCUCCAGUGGGGGAGGACUGGGGAGUGUGGCUUGUGUGUAUGUGUGAUAUGAGAUGUGUGUGUAUGAUGUGAGAUGUGAGUGUGUGAUGUGAGAUGUGUGUAUGUGAGAUGUGUGUGUGUGUGUGUGUGUGUGUGAUGUGAGUCACCCAAAGGUCCCUAUCUCUUGCGGUCGCACUAGUGUGGAAUUCUCGGGUGUCAAGG
B7: ENSMUSG00000058297.20|Spock2|131:135;139:152;161:172;186:192;201:210;216:241 (ssRNA)
RNA: GGGAGUUCUACAGUCCGACGAUCGCUUCGAUAUCCGCAUGCUACCUCGGCAGGCCAGGGUGCCGACGGCCAGAAAGACAGGCCAGAAGAGACCUGGACAACAGCAGGCAACUUAGCAAAUGGAUCCGGAAGUCAGUGCGGAGGACCCUGGCUCCAGUGGGGGAGGACUGGGGACACACGCUACACACAUACACACAUAUGAGAACACACACAUACAUGUGAGAUGUGACACACACAUGUGAGAACACACAUACUGAGAACACACACACACACACACACACACACAUGUGAGUCACCCAAAGGUCUCUUGCGGUCGCACUAGUGUGGAAUUCUCGGGUGUCAAGG
B8: ENSMUSG00000058297.18|Spock2|143:147;151:164;173:184;198:204;213:222;228:253 (ssRNA)
RNA: GGGAGUUCUACAGUCCGACGAUCGCUUCGAUAUCCGCAUGCUAAGCCCUCGACGGCCUCGGCAGGCCAGGGUGCCGACGGCCAGAAAGACAGGCCAGAAGAGACCUGGACAACAGCAGGCAACUUAGCAAAUGGAUCCGGAAGUCAGUGCGGAGGACCCUGGCUCCAGUGGGGGAGGACUGGGGACACACGCUACACACAUACACACAUAUGAGAACACACACAUACAUGUGAGAUGUGACACACACAUGUGAGAACACACAUACUGAGAACACACACACACACACACACACACACAUGUGAGCUCUUGCGGUCGCACUAGUGUGGAAUUCUCGGGUGUCAAGG
B9: ENSMUSG00000058297.22|Spock2 (ssRNA)
RNA: GGGAGUUCUACAGUCCGACGAUCGCUUCGAUAUCCGCAUGCUAAGGGUGCCGACGGCCAGAAAGACAGGCCAGAAGAGACCUGGACAACAGCAGGCAACUUAGCAAAUGGAUCCGGAAGUCAGUGCGGAGGACCCUGGCUCCAGUGGGGGAGGACUGGGGAGUGUGGCUUGUGUGUAUGUGUGAUAUGAGAUGUGUGUGUAUGAUGUGAGAUGUGAGUGUGUGAUGUGAGAUGUGUGUAUGUGAGAUGUGUGUGUGUGUGUGUGUGUGUGUGAUGUGAGUCACCCAAAGGUCCCUAUGUUAUUCUCUUGCGGUCGCACUAGUGUGGAAUUCUCGGGUGUCAAGG
B10: ENSMUSG00000058297.21|Spock2|125:129;133:146;155:166;180:186;195:204;210:235 (ssRNA)
RNA: GGGAGUUCUACAGUCCGACGAUCGCUUCGAUAUCCGCAUGCUACAGGCCAGGGUGCCGACGGCCAGAAAGACAGGCCAGAAGAGACCUGGACAACAGCAGGCAACUUAGCAAAUGGAUCCGGAAGUCAGUGCGGAGGACCCUGGCUCCAGUGGGGGAGGACUGGGGACACACGCUACACACAUACACACAUAUGAGAACACACACAUACAUGUGAGAUGUGACACACACAUGUGAGAACACACAUACUGAGAACACACACACACACACACACACACACAUGUGAGUCACCCAAAGGUCCCUAUCUCUUGCGGUCGCACUAGUGUGGAAUUCUCGGGUGUCAAGG
B11: ENSMUSG00000058297.19|Spock2 (ssRNA)
RNA: GGGAGUUCUACAGUCCGACGAUCGCUUCGAUAUCCGCAUGCUACGACGGCCUCGGCAGGCCAGGGUGCCGACGGCCAGAAAGACAGGCCAGAAGAGACCUGGACAACAGCAGGCAACUUAGCAAAUGGAUCCGGAAGUCAGUGCGGAGGACCCUGGCUCCAGUGGGGGAGGACUGGGGAGUGUGGCUUGUGUGUAUGUGUGAUAUGAGAUGUGUGUGUAUGAUGUGAGAUGUGAGUGUGUGAUGUGAGAUGUGUGUAUGUGAGAUGUGUGUGUGUGUGUGUGUGUGUGUGAUGUGAGUCACCCCUCUUGCGGUCGCACUAGUGUGGAAUUCUCGGGUGUCAAGG

Sequence of TDP-43 (Q13148 whole entry): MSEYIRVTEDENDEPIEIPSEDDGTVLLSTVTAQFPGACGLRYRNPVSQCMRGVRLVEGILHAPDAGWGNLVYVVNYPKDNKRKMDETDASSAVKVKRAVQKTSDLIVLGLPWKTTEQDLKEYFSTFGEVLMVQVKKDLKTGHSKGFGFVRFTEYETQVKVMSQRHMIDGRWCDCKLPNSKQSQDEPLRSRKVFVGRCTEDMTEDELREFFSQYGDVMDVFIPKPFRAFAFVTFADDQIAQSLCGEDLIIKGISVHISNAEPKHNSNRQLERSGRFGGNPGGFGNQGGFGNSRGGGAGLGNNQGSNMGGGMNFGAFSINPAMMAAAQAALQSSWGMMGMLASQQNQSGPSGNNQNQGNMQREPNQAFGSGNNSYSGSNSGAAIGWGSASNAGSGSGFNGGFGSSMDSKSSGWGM

In this experiment the target is TDP-43 (Homo sapiens, UniProt Q13148 1-414). The experiment in a line: RNA Bind-n-Seq with designed 260-mer pool; 25 mM Tris-HCl, 150 mM KCl, 3 mM MgCl2, BSA (printed 500 mg/mL), 20 units/mL SUPERase IN; pH not stated; 500 nM RNA pool, 1 h, 4 C; TDP-43 5, 50, 500 nM; high values mean tight binding. As to conditions: protein: recombinant; tags: SBP (GST cleaved off with PreScission; pGEX-GST-SBP). An outline of the steps:
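For each oligo, R gives binding as its mapped-read-normalized abundance after pulldown divided by its abundance in input. Bead-captured SBP-tagged TDP-43 (5, 50 or 500 nM) was incubated with 500 nM of an in vitro-transcribed 260-nt 3′ UTR oligo pool for 1 h at 4 °C in 25 mM Tris-HCl, 150 mM KCl, 3 mM MgCl2, BSA and SUPERase IN on streptavidin beads. Washed, biotin-eluted RNA was reverse transcribed, PCR-amplified and sequenced.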
As for B1, the binding signal was 3.93 R (bound/input frequency ratio).

Take B2: the binding signal was 7.4 R (bound/input frequency ratio).

As to B3, the binding signal was 8.16 R (bound/input frequency ratio).

Turning to B4, the binding signal is 3.73 R (bound/input frequency ratio).

With B5, the binding signal is 2.97 R (bound/input frequency ratio).

B6: the binding signal was 6.78 R (bound/input frequency ratio).

In the case of B7, the binding signal is 1.82 R (bound/input frequency ratio).

Turning to B8, the binding signal was 3.16 R (bound/input frequency ratio).

For B9, the binding signal was 5.79 R (bound/input frequency ratio).

For the molecule B10, the binding signal is 2.78 R (bound/input frequency ratio).

In the case of B11, the binding signal was 6.67 R (bound/input frequency ratio).
